Bioassay records (PubChem)
LASV entry inh = inhibitors of Lassa virus binding or cell entry; Lassa virus pseudotype entry inhibition, cell reporter; AID 540256; Potency, µM (series often up to 37.9 µM), for the others: at the highest dose activity change, negative = inhibition, usual class: inhibitors; hit rate 1.2% among 300,000; calls by dose curve; tested in HEK293 cells; note: potency is the fitted concentration of half-maximal effect; nearly all actives have a fitted effect of over 50% in size
HCMV antiviral = human cytomegalovirus inhibition. HFF cells, HCMV-luciferase reporter, 72 h; hits give low values. activity change, negative = inhibition, % at 57.5 µM. hit rate 4.5% among 410,000. AID 1259415; in the data active = activity change below about -60%; inconclusive = no clear call, values can overlap the other calls; inactive = above about -39%
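Compounds were evaluated in HFFs infected with an HCMV luciferase reporter virus (MOI 1 PFU/cell). Luciferase in lysates collected 72 h post infection served as the replication measure.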
VACV mCherry inh = inhibitors of vaccinia virus infection (mCherry reporter signal) | Vaccinia virus mCherry reporter infection, fluorescence | Potency, µM (series often up to 36.5 µM), for the others: at the top dose activity change, negative = inhibition, most hits filed as inhibitors | hit rate 0.63% among 310,000; calls by dose curve; tested in A549 cells; note: potency is the fitted concentration of half-maximal effect; nearly all actives have a fitted effect of over 35% in size
MARV entry inh = blocks Marburg virus binding to or entry into cells; AID 540276; Potency, µM (top dose mostly 37.8 µM), for the others: top-dose activity change, negative = inhibition, most hits filed as inhibitors; Marburg virus pseudotyped entry inhibition, cell reporter; hit rate 1.8% among 300,000; calls by dose curve; tested in HEK293 cells; note: potency is the fitted concentration of half-maximal effect
FMDV antiviral = antivirals against foot and mouth disease virus; hit rate 1.2% among 410,000; Potency, µM (series often up to 57.9 µM), inactives show at the top dose activity change, negative = inhibition, usual class: inhibitors; FMDV antiviral cell-based qHTS; AID 1159524; calls by dose curve; tested in HEK293T cells; note: read-out not given here; potency is the fitted concentration of half-maximal effect; nearly all actives have a fitted effect of over 45% in size
VACV Venus inh = inhibitors of vaccinia virus (Venus reporter); Vaccinia virus Venus reporter expression, fluorescence; Potency, µM (doses to about 36.5 µM), without a hit: at the highest dose activity change, negative = inhibition, usual class: inhibitors; hit rate 0.46% among 330,000; calls by dose curve; tested in A549 cells; note: potency is the fitted concentration of half-maximal effect; nearly all actives have a fitted effect of over 30% in size
* = called active by the depositor; ! = not active in a repeat; [ ] = dose if it differs, or a comment. The list is not random: actives were taken first. Their share in the collection is about 6.5%. % is set by controls: 0 for no effect and ±100 for the full control effect.

For COc1cc(C2c3cc4c(cc3CC3COC(=O)C32)OCO4)cc(OC)c1OC (stereo unspecified) the results were HCMV antiviral 1, VACV mCherry inh -21%, FMDV antiviral -14% and VACV Venus inh inconclusive.
Screening CCCCn1nnnc1C(Nc1ccccc1C(C)=O)C1CC1 (stereo unspecified) returned HCMV antiviral 45.
Screening COc1ccc(-c2nc3cnc(N4CCN(C)CC4)nc3n(C)c2=O)cc1 returned FMDV antiviral 26%.
For COc1ccc(Cl)cc1NC(=O)c1cc(C)nc2c1c(C)nn2-c1ccccc1 the results were LASV entry inh 26%[46.1 µM], HCMV antiviral 1, VACV mCherry inh -6%, FMDV antiviral -4% and VACV Venus inh -11%.
Screening COc1ccc(CN(C)C(=O)CCl)cc1 returned HCMV antiviral 0, VACV mCherry inh inconclusive, FMDV antiviral inconclusive and VACV Venus inh -18%.
Screening CCN1CC(CNCc2cn(-c3ccc(OC)cc3)nc2-c2ccccc2Cl)CC1=O (stereo unspecified) returned LASV entry inh 2%, HCMV antiviral 19, VACV mCherry inh -28%, MARV entry inh inconclusive, FMDV antiviral 0% and VACV Venus inh -19%.
COc1ccc(N(C(=O)c2cc3ccccc3oc2=O)C2C=CS(=O)(=O)C2)c(OC)c1 (stereo unspecified) was read as LASV entry inh -14%, HCMV antiviral -61*, VACV mCherry inh -3%, MARV entry inh inconclusive, FMDV antiviral -7% and VACV Venus inh -13%.
For FC(F)(F)c1cc(CCN2CCNC[C@H]2Cc2cccc3ccccc23)cc(C(F)(F)F)c1 the results were HCMV antiviral -80*, VACV mCherry inh inconclusive, FMDV antiviral -28% and VACV Venus inh -28%.
`COc1ccc(NC(=O)c2c(NCc3ccc(N(C)C)cc3)sc3c2CCC3)cc1` gave LASV entry inh inconclusive, HCMV antiviral 28, VACV mCherry inh -3%, FMDV antiviral 11% and VACV Venus inh -2%.
COc1ccc(CNC(=O)Cc2nn(C)c(=O)c3ccccc23)cc1 was read as LASV entry inh -24%, HCMV antiviral inconclusive, MARV entry inh inconclusive, FMDV antiviral 16µM* and VACV Venus inh inconclusive.
`C/C(=N\NC(=O)CNC(=O)c1ccc2c(c1)OCCO2)c1ccco1` gave LASV entry inh inconclusive, HCMV antiviral 24, VACV mCherry inh -13%, MARV entry inh -16%, FMDV antiviral 23% and VACV Venus inh 0%.
`COCCCNC1=C(Cl)C(=O)c2ccccc2C1=O` gave LASV entry inh 25%[46.1 µM], HCMV antiviral -22, VACV mCherry inh inconclusive, MARV entry inh -22%[46.1 µM], FMDV antiviral 4% and VACV Venus inh -20%.
For CC1(Cc2ccc3c(c2)OCO3)C(=O)Nc2c(Cl)ccc(Cl)c21 (stereo unspecified) the results were HCMV antiviral -68*, VACV mCherry inh -8%, FMDV antiviral 0% and VACV Venus inh -12%.
For CC(=O)c1c(C)[nH]c(C(=O)OCc2csc(CC(=O)Nc3ccccc3C)n2)c1C the results were HCMV antiviral 25 and FMDV antiviral 20µM*.
`NS(=O)(=O)c1ccc(S(=O)(=O)N2CCN(c3nc(-c4cccs4)nc4ccccc34)CC2)cc1` gave VACV mCherry inh -11% and VACV Venus inh -12%.
Cc1csc(CNc2ncnc3ccc(-c4ccoc4)cc23)c1 was read as HCMV antiviral -86* and FMDV antiviral -29%.
Screening COc1cc(=O)n2c(c1C(=O)NCc1nccs1)CCN(Cc1ccccc1F)CC2 returned VACV mCherry inh -5%, FMDV antiviral -8% and VACV Venus inh -17%.
`COc1ccc(NC(=O)N2CC3(CCN(S(C)(=O)=O)CC3)C2)cc1` gave FMDV antiviral -18%.
Screening COc1cc2[nH]c(C(=O)Nc3ccc4c(c3)OCCO4)cc2c(OC)c1OC returned LASV entry inh 8%[46.1 µM], HCMV antiviral -36, VACV mCherry inh -9%, MARV entry inh inconclusive, FMDV antiviral inconclusive and VACV Venus inh -11%.
`Cc1cc(N2CCN(C)CC2)nc2ccc(NC(=O)Nc3cccc(Cl)c3)cc12` gave LASV entry inh inconclusive, HCMV antiviral -99*, VACV mCherry inh 14%, FMDV antiviral 3% and VACV Venus inh -24%.
`O=C(/C=C/Nc1ccc(F)cc1Br)c1ccccc1` gave LASV entry inh 2µM*, HCMV antiviral inconclusive, VACV mCherry inh 3%, MARV entry inh inconclusive, FMDV antiviral 2.8µM* and VACV Venus inh -3%.
`O=c1c(S(=O)(=O)c2ccccc2)cn(Cc2ccc(F)cc2)c2cc(N3CCCC3)c(F)cc12` gave LASV entry inh -4%[46.1 µM], HCMV antiviral -4, VACV mCherry inh -2%, FMDV antiviral 5% and VACV Venus inh -4%.
Screening CCCC(=O)Nc1nc(C)c(C(C)=O)s1 returned LASV entry inh 2%[46.1 µM], HCMV antiviral -18, VACV mCherry inh inactive, MARV entry inh inconclusive, FMDV antiviral -1% and VACV Venus inh -4%.
O=C(NCCc1ccccc1)c1ccc(CS(=O)(=O)c2ccc(Cl)cc2)o1 was read as LASV entry inh -28%[46.1 µM], HCMV antiviral -60*!, VACV mCherry inh -3%, FMDV antiviral -30% and VACV Venus inh 3%.
For Clc1ccc(C(c2ccccc2)c2c[nH]c3ccccc23)s1 (stereo unspecified) the results were LASV entry inh 0%[46.1 µM], HCMV antiviral -67*, VACV mCherry inh -25%, FMDV antiviral 0% and VACV Venus inh -20%.
CCOC(=O)c1ccc(NC(=S)NNC(C)(C)C)cc1 was read as HCMV antiviral -74*, MARV entry inh 1% and FMDV antiviral 87%.
Screening CC(=O)c1ccccc1NC(C(=O)NC1CCCCC1)C(C)C (stereo unspecified) returned HCMV antiviral 6.
O=C(Cc1ccc([N+](=O)[O-])cc1)NCCc1c[nH]c2ccccc12 was read as HCMV antiviral 5.
`CN(C)c1cc[n+](CC(=O)c2ccc(-c3ccccc3)cc2)cc1` gave LASV entry inh inconclusive, HCMV antiviral -95*, MARV entry inh inconclusive and FMDV antiviral inconclusive.
